# Source: PubChem BioAssay (NCI)
# This is part of a sample that, as a whole, favours compounds with a hit. Of some 83,000 tested, about 20% had one in any assay.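 Each cell line was grown in a 96-well plate and treated with one concentration of compound for 48 hours. Values below 10 were considered active.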 Unmarked numbers belong to inactive results. Activity calls are given as the source filed them.
# Assays:
# Test in all cases: NCI-60 one-dose screen, 48 h (100 = growth as untreated, 0 = no growth, -100 = all killed)
# Settings in all cases: 10 µM unless noted
# SR leukemia = test system: SR leukemia
# RPMI-8226 leukemia = test system: RPMI-8226 leukemia
# OVCAR-8 ovarian = test system: OVCAR-8 ovarian
# OVCAR-5 ovarian = test system: OVCAR-5 ovarian
# OVCAR-4 ovarian = test system: OVCAR-4 ovarian
# SK-OV-3 ovarian = test system: SK-OV-3 ovarian
# IGROV1 ovarian = test system: IGROV1 ovarian
# OVCAR-3 ovarian = test system: OVCAR-3 ovarian
# HS 578T breast = test system: HS 578T breast
# NCI/ADR-RES ovarian = test system: NCI/ADR-RES ovarian
# T-47D breast = test system: T-47D breast
# BT-549 breast = test system: BT-549 breast
# MDA-MB-435 melanoma = test system: MDA-MB-435 melanoma
# SW-620 colon = test system: SW-620 colon
# MCF7 breast = test system: MCF7 breast
# HCT-116 colon = test system: HCT-116 colon
# HCC-2998 colon = test system: HCC-2998 colon
# KM12 colon = test system: KM12 colon
SMILES,growth (SR leukemia),growth (RPMI-8226 leukemia),growth (OVCAR-8 ovarian),growth (OVCAR-5 ovarian) [%],growth (OVCAR-4 ovarian),growth (SK-OV-3 ovarian) [%],growth (IGROV1 ovarian),growth (OVCAR-3 ovarian),growth (HS 578T breast) [%],growth (NCI/ADR-RES ovarian) [%],growth (T-47D breast),growth (BT-549 breast) [%],growth (MDA-MB-435 melanoma),growth (SW-620 colon),growth (MCF7 breast),growth (HCT-116 colon),growth (HCC-2998 colon),growth (KM12 colon) [%]
N#C/C(=C\c1ccc(-c2ccc(Cl)cc2)o1)c1nc(-c2ccco2)cs1,95%,64.7%,97.5%,61.8,4.22% (active),90.9,68.1%,106%,102,97.4,-27.1% (active),103,101%,98.5%,14.5%,101%,46.3%,67.3
O=S(=O)(NCCNc1cc(-c2cn(-c3ccccc3)nc2-c2cccc(O)c2)ccn1)c1ccc(Br)cc1,5.3% (active),13%,25%,50,40.7%,45.8,49.6%,34.7%,24.8,25.5,10.5%,45.6,22.4%,32.4%,13%,24%,-61.8% (active),17.3
CCC1C(=O)COC1=O (centres undefined),99.2%,83.9%,96.6%,108,105%,71.4,104%,109%,99.1,87.9,71.6%,95.9,103%,98%,94.8%,85.8%,107%,101
Cn1c2c(Cl)c(Cl)ccc2c2c(C#N)c[nH]c(=O)c21,112%,65.2%,91.2%,123,99.5%,107,89.5%,110%,84.5,103,102%,120,115%,106%,96.5%,92.7%,97.2%,111
O=S(=O)(NCCNc1cc(-c2cn(-c3ccccc3)nc2-c2cccc(O)c2)ccn1)c1ccc(C(F)(F)F)cc1,-23.1% (active),18.5%,48.3%,62.7,39%,54,43.3%,49.2%,48.6,43.4,18.3%,65.2,42.4%,64.8%,25.9%,28.4%,8.21% (active),46.5
C=C1C(=O)O[C@H]2[C@H]1CC/C(Cn1cc(-c3ccc(OC)cc3)nn1)=C\CC[C@@]1(C)O[C@@H]21,-10.8% (active),-33.3% (active),-51% (active),17.2,27.4%,120,-51.1% (active),-83.9% (active),75.6,24.7,-71% (active),50,-26.9% (active),-50.2% (active),-41.3% (active),-83.6% (active),2.05% (active),65.5
N#CCCCCCn1c2ccccc2c2c3[nH]c(=O)[nH]c(=O)c3c3c4ccccc4n(CCCCCC#N)c3c21,20.3%,53.4%,27.4%,92.4,58.7%,72.7,22.4%,49.2%,51.6,89.4,22.9%,32,36.8%,61.4%,45.3%,28.2%,53.8%,23.8
COc1ccc(-c2cc(-c3cccs3)n(N=O)c(=O)c2C#N)cc1,114%,88.4%,97.4%,94.4,100%,105,100%,123%,101,102,97.4%,104,125%,112%,95.8%,105%,112%,109
